As usually defined, the inhibition is the share of the control response that was lost under treatment.

The structures appear in SMILES notation. Unmarked numbers belong to inactive results. The rule behind the calls is not given here.

Chain of Pantothenate synthetase (Mycobacterium tuberculosis (strain ATCC 25618 / H37Rv)) (P9WIL5 whole entry, looked up): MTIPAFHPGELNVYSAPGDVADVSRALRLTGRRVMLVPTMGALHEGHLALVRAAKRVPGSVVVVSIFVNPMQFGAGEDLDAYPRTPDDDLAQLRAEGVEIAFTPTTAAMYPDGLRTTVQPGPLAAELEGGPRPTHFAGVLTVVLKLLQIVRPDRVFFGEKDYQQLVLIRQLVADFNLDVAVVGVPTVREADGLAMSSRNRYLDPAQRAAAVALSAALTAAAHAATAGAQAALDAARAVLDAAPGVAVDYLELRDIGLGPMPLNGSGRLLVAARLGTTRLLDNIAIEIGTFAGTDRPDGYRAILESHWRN

This assay addresses Pantothenate synthetase (Mycobacterium tuberculosis (strain ATCC 25618 / H37Rv)) (UniProt P9WIL5). The assay can be described thus: Coupled enzyme confirmation of inhibitors against recombinant Mtb PanC (AID 375).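 Note: 0% = full reaction with vehicle and 100% = no enzyme background.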 The following applies: coupled enzyme assay; at 10 µM, hits give high values.
As to `CCOC(=O)c1cn(CC)c2cc(N3CCOCC3)c(F)cc2c1=O`, the inhibition is 0%. As for `CC(C)Cc1nc(N2CCN(C(=O)c3ccco3)CC2)c(C#N)c2c1CCC2`, the figure is 5%; as for `O=C(CSc1nnnn1C1CCCCC1)N1CCc2ccccc21`, 0%. Consider `COc1ccc(C)cc1NC(=O)CN(Cc1nnc(-c2ccc(Cl)cc2)o1)C1CCCC1`, for which the inhibition is 0%.

As to `CC(C)C(c1nnnn1C1CCCC1)N1CCCc2ccccc21` (stereo not given), the inhibition was 0%. The figure for `Cc1ccc(-n2c(=O)c3sccc3n(CC(=O)NCc3ccco3)c2=O)cc1` is 0%; for `CC1C(c2ccccc2)N(C)CCC12NC(=O)NC2=O` (stereo not given) it is 1%. The figure for `CCOC(=O)N1CCN(C(=O)c2cnn(-c3ccccc3)c2NC(=O)c2ccccc2F)CC1` is 0%. For `CN(C)c1ccc(CNn2cnnc2)cc1`, the inhibition was 2%. Take `Cc1ccc(Cn2nnnc2CN2CCC(O)(c3ccccc3F)CC2)cc1`: the inhibition was 0%. As for `Cc1ccc(CCP(=O)(O)CN2CCOCC2)cn1`, the figure is 0%; as for `COc1cccc(-n2c(SC3CCOC3=O)nc3ccccc3c2=O)c1` (stereo not given), 2%; as for `CCOC(=O)c1oc2ccccc2c1CSc1nnnn1-c1ccc(C)cc1`, 1%. As for `CC(=O)Nc1ccc(N2CCN(Cc3ccccc3F)CC2)cc1`, the inhibition is 0%.

Regarding `O=C1CC(c2ccsc2)c2cc3c(cc2N1)OCCO3` (stereo not given), the inhibition is 0%. The figure for `CCOC(=O)C1=C(C)NC2=C(C(=O)CC(C)(C)C2)C1c1ccc(N(C)C)cc1` (stereo not given) is 0%; for `C[C@H](CS)C(=O)N1CCC[C@H]1C(=O)O` it is 2%; for `CCOC(=O)c1cnc2c(OC)cccc2c1N1CCN(c2ccc(OC)cc2)CC1` it is 0%.

With `CCCCOc1ccccc1C1C(C(N)=O)=C(C)Nc2nnnn21` (stereo not given), the inhibition was 0%. As for `COc1ccc2c(CC(=O)Nc3ccc(OC)c(NS(=O)(=O)c4ccc(F)cc4)c3)coc2c1`, the figure is 1%; as for `CC(CCc1ccccc1)NC(=O)C1CCN(S(=O)(=O)c2cnc[nH]2)CC1` (stereo not given), 4%; as for `N#Cc1c2n(c(=S)n(-c3ccccn3)c1=O)CCCCC2`, 2%. Take `Cc1cccc(C)c1NC(=O)C1CCCCN1C` (stereo not given): the inhibition was 0%. With `CC(C)OC(=O)CSc1nnc(-c2ccccn2)n1-c1ccccc1`, the inhibition is 8%.

Turning to `Cc1onc(-c2ccccc2)c1C(=O)N[C@@H]1C(=O)N2[C@@H]1SC(C)(C)[C@@H]2C(=O)O`, the inhibition was 0%. Consider `N#Cc1nc(COc2ccc(Br)cc2)oc1N1CCCC1`, for which the inhibition was 16%. As for `Nc1ccc(S(=O)(=O)c2ccc(N)cc2)cc1`, the inhibition was 0%. As for `Nc1nc(CN2CCOCC2)cs1`, the figure is 1%. The figure for `CCOC(=O)c1[nH]c2ccc(C)cc2c1N=C(C)N(C)C` is 11%. As for `COC(=O)c1ccccc1NC(=O)Cn1ccnc1`, the inhibition was 0%. As for `O=C(Nc1ccc(N2C(=O)C3C4C=CC(C4)C3C2=O)cc1)Nc1nncs1` (stereo not given), the figure is 5%. As for `COC(=O)c1[nH]c(C)c(/C(O)=C2\C(=O)C(=O)N(CCN(C)C)C2c2ccccc2OC)c1C` (stereo not given), the figure is 1%. In the case of `COc1cccc(OCCSc2nnc3sc4ccccc4n23)c1`, the inhibition is 0%. The figure for `CCCC(C)C(=O)Nc1ccc(C(N)=O)cc1` (stereo not given) is 3%; for `COc1cccc(OCc2nnc(SCC(=O)OCc3ccccc3)o2)c1` it is 0%; for `COCCN(CCOC)C(=O)c1sc2nc(-c3ccccc3)cn2c1C` it is 0%. Regarding `CCOC(=O)c1c(N)c(C#N)nn1-c1ccccc1C(=O)OC`, the inhibition was 0%. Regarding `Nc1nc2n(n1)C(c1c(F)cccc1Cl)CC(c1ccc(F)cc1)N2` (stereo not given), the inhibition is 1%. The figure for `CC(=NCC1CCNCC1)C1=C(O)CC(C)(C)CC1=O` is 0%; for `CCCC1(C(=O)OCC)NC(c2ccc(N(C)C)cc2)C2C(=O)N(c3ccccc3)C(=O)C21` (stereo not given) it is 0%.

Values taken from PubChem BioAssay.
